{"source": "PubChem BioAssay (NCATS)", "note": "Inconclusive results are not listed. Active and inactive are the calls of the source. Calls come from the whole dose curve; as a rule, active = well fitted inhibition curve with a large enough effect; inconclusive = small, poorly fitted or top-dose-only effect; inactive = flat fitted curve, though single readings scatter."}
{"biological_target": "Lysine-specific demethylase 5B (Homo sapiens) (UniProt Q9UGL1)", "sequence (Q9UGL1 whole entry, looked up)": "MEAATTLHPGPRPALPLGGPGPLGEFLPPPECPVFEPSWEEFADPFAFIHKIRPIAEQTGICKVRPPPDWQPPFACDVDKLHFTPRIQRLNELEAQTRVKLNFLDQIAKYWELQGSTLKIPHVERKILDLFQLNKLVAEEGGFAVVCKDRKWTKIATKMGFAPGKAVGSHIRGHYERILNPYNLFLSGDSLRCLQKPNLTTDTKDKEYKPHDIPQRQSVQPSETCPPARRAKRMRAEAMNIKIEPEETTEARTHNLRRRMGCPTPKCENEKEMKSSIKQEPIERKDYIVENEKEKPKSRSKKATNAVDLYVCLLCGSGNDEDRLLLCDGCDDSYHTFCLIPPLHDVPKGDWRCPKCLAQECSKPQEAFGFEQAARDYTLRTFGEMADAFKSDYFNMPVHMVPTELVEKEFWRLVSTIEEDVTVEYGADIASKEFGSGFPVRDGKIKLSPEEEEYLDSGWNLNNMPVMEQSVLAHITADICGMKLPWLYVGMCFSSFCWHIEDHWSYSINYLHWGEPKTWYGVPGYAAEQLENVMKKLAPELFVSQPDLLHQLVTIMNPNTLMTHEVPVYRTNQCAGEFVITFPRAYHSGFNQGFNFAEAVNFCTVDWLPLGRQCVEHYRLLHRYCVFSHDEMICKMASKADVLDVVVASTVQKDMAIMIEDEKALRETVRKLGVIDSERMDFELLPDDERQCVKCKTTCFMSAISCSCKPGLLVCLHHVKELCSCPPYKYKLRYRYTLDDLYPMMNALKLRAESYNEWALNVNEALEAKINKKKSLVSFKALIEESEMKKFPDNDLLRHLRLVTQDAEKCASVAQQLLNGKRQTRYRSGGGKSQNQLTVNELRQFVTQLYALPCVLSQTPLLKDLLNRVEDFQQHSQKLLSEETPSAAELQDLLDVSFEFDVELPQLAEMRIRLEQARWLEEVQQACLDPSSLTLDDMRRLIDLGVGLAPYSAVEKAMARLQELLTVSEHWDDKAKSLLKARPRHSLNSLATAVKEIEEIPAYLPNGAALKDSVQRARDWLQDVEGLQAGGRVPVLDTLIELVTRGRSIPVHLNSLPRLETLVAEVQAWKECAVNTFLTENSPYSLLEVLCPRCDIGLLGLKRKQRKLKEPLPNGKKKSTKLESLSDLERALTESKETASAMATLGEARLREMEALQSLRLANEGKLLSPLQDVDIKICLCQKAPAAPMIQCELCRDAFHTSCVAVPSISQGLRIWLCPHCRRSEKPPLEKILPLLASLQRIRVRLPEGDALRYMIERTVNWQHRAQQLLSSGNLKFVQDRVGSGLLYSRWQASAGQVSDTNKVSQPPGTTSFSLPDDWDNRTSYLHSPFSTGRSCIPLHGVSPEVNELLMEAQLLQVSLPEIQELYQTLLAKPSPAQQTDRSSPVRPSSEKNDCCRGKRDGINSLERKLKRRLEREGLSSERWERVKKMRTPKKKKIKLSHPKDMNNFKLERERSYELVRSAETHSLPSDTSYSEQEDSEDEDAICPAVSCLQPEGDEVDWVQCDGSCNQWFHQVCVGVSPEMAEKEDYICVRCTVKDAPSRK", "assay": "Optimization screen for KDM5B Histone Demethylases FDH coupled qHTS against the LOPAC library (AID 1347166)", "details": "KDM5B demethylation, FDH-coupled NADH fluorescence (FDH is formaldehyde dehydrogenase); series mostly up to 57.5 µM", "in_short": "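KDM5BDeltaAP (200nM final) preincubated 10 min with compound, then 12.5uM H3K4Me3, 25uM a-ketoglutarate, ascorbate, Fe(II), NAD+ and FDH added; 50mM HEPES pH 7.5, 0.01% Tween-20. NADH fluorescence (340/450 nm) change over 30 min, room temperature.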"}
{"smiles": "c1ccc(-c2ccccn2)nc1", "outcome": "inactive"}
{"smiles": "CSc1ccccc1N1CCN(CCCCCC(=O)NC2CCCc3ccccc32)CC1", "note": "(configuration not stated)", "outcome": "inactive"}
{"smiles": "Nc1ncnc2c1ncn2[C@@H]1O[C@H](COP(=O)(O)CP(=O)(O)OP(=O)(O)O)[C@@H](O)[C@H]1O", "outcome": "inactive"}
{"smiles": "NCC1OC(O[C@H]2[C@H](O)[C@@H](OC3C(O)C(N)CC(N)C3OC3OC(CO)C(O)C(O)C3N)O[C@@H]2CO)C(N)C(O)C1O", "note": "(some centres not stated)", "outcome": "inactive"}
{"smiles": "NC[C@@H]1O[C@H](C23CC4CC(CC(C4)C2)C3)Cc2c1ccc(O)c2O", "outcome": "inactive"}
{"smiles": "COc1cc(C(O)CO)ccc1OS(=O)(=O)O", "note": "(configuration not stated)", "outcome": "inactive"}
{"smiles": "CC12C(=O)OC(=O)C1(C)C1CCC2O1", "note": "(configuration not stated)", "outcome": "inactive"}
{"smiles": "COC(=O)c1c(C)[nH]c(C)c1C(=O)c1ccccc1Cc1ccccc1", "outcome": "inactive"}
{"smiles": "Nc1nc(Cl)nc2c1ncn2[C@@H]1O[C@H](COP(=O)(O)OP(=O)(O)OP(=O)(O)O)[C@@H](O)[C@H]1O", "outcome": "inactive"}
{"smiles": "CN(C)CCCO[C@@H]1[C@H]2OC(C)(C)O[C@H]2O[C@@H]1[C@H](O)CO", "outcome": "inactive"}
{"smiles": "O=C(O)CC1CCCc2ccccc2C1O", "note": "(configuration not stated)", "outcome": "inactive"}
{"smiles": "CO/N=C(\\C(=O)N[C@@H]1C(=O)N2C(C(=O)O)=C(COC(C)=O)CS[C@H]12)c1csc(N)n1", "outcome": "inactive"}
{"smiles": "NCCCS(=O)(=O)O", "outcome": "inactive"}
{"smiles": "COc1cc(OC)c(/C=C2/C(=O)Nc3ccccc32)c(OC)c1", "outcome": "inactive"}
{"smiles": "CN1[C@@H](CC(=O)c2ccccc2)CCC[C@H]1C[C@H](O)c1ccccc1", "outcome": "inactive"}
{"smiles": "NC(N)=NC(=O)c1nc(Cl)c(N2CCCCCC2)nc1N", "outcome": "inactive"}
{"smiles": "OCC1O[C@H](O)C(Cl)C(O)C1O", "note": "(some centres not stated)", "outcome": "inactive"}
